In PubChem BioAssay (Tox21):
Results filed as inconclusive are left out. The source made the active and inactive calls. Unless noted, the call rests on the fitted dose curve; in most records, active means well fitted curve in the direction sought with a large enough effect in the repeat runs; inconclusive means weak or mixed curves; inactive means no such curve, though single readings can be large; an effect the other way counts as inactive or inconclusive.

How the values were obtained:
[1] = biological target: Thyrotropin receptor (Homo sapiens) (UniProt P16473); experiment: qHTS assay to identify small molecule agonists of the thyroid stimulating hormone receptor (TSHR) signaling pathway (AID 1224843; calls by dose curve; further: nearly all actives have a fitted effect of over 45% in size)
Summary of the method: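 TSHR-expressing HEK293 cells (800 per well) were exposed to compounds for 30 min at room temperature. cAMP was then detected by HTRF competition with cAMP-d2 and anti-cAMP cryptate, read after 1 h at room temperature. Fifteen concentrations, triplicate.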

[2] = qHTS assay to identify small molecule agonists of the hypoxia (HIF-1) signaling pathway - cell viability counter screen (AID 1224844; calls by dose curve; further: nearly all actives have a fitted effect of over 50% in size)
Summary of the method: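 HRE-bla ME-180 cells, 2,000/well in 0.5% dialyzed FBS medium, treated 17 h at 37C with compounds. Viability read in the same wells as the bla reporter, by CellTiter-Glo luminescence after 30 min at room temperature.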

[3] = qHTS assay to identify small molecule agonists of the hypoxia (HIF-1) signaling pathway (AID 1224846; active means well fitted activation curve with a large enough effect in the signal ratio in the repeat runs, not every such curve was filed as active; the % refers to the signal ratio)
Summary of the method: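 HRE-bla ME-180 beta-lactamase reporter cells in medium with 0.5% dialyzed FBS, pre-incubated 5 h then exposed to compounds 17 h at 37C, 5% CO2; reporter induction read with CCF4-AM FRET substrate.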

[4] = qHTS assay to identify small molecule agonists of H2AX - cell viability counter screen (AID 1224847; calls by dose curve; further: top concentration of the series differs between compounds; nearly all actives have a fitted effect of over 30% in size)
Summary of the method: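 Compounds tested at 15 concentrations were incubated 3 hr at 37C with wild-type CHO-K1 cells; cellular ATP-based luminescence (CellTiter-Glo) indicated viability.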

[5] = qHTS RealTime-Glo MT Cell Viability Assay in HepG2 cells - 24 hour (AID 1224867); further: nearly all actives have a fitted effect of over 50% in size
Summary of the method: (§1)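 Tox21 10K library screened in qHTS format on HepG2 cells carrying RealTime-Glo reagents. Compounds were added after a 5 h preincubation, and the luminescent signal from continuous culture was measured repeatedly during 40 h treatment.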

[6] = qHTS RealTime-Glo MT Cell Viability Assay in HEK293 cells - 32 hour (AID 1224868); further: top concentration of the series differs between compounds; nearly all actives have a fitted effect of over 50% in size
Summary of the method: (§2)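 Luminescence generated by NanoLuc from substrate produced by living HEK293 cells served as the viability signal. Each value reflects the reading at its stated time point during continuous 40 h compound exposure at 37 C.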

[7] = A CellTox Green Cytotoxicity Assay to monitor cytotoxicity in HEK293 cells - 0 hour (AID 1224869); further: nearly all actives have a fitted effect of over 50% in size
Summary of the method: (§3)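 HEK293 cells, 600/well, were preincubated 5 hours and then exposed to compounds at 37 C for up to 40 hours. A cell-impermeant cyanine dye staining dead-cell DNA was read by fluorescence at 0, 8, 16, 24, 32 and 40 h time points.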

[8] = qHTS RealTime-Glo MT Cell Viability Assay in HepG2 cells - 40 hour (AID 1224870); further: nearly all actives have a fitted effect of over 50% in size
Summary of the method: (§4)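 HepG2 cells mixed with RealTime-Glo MT reagents (NanoLuc plus cell-permeant prosubstrate) were seeded at 600 cells/well, incubated 5 h at 37 C/5% CO2, then pinned with compounds in DMSO; nonlytic luminescence tracked viability during 40 h treatment.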

[9] = A CellTox Green Cytotoxicity Assay to monitor cytotoxicity in HEK293 cells - 40 hour (AID 1224871); further: nearly all actives have a fitted effect of over 45% in size
Summary of the method: as §3

[10] = qHTS RealTime-Glo MT Cell Viability Assay in HEK293 cells - 16 hour (AID 1224872)
Summary of the method: as §2

[11] = qHTS RealTime-Glo MT Cell Viability Assay in HepG2 cells - 8 hour (AID 1224873); further: nearly all actives have a fitted effect of over 55% in size
Summary of the method: as §4

[12] = qHTS RealTime-Glo MT Cell Viability Assay in HEK293 cells - 40 hour (AID 1224874); details: RealTime-Glo luminescence; max response: active compounds read low; further: nearly all actives have a fitted effect of over 50% in size
Summary of the method: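 600 cells/well were plated with the nonlytic NanoLuc/prosubstrate reagent, pre-incubated 5 h, then given 23 nL of compound in DMSO. Incubation at 37 C for 40 h, with luminescence from viable-cell-reduced substrate read repeatedly from 0 h.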

[13] = A CellTox Green Cytotoxicity Assay to monitor cytotoxicity in HEK293 cells - 24 hour (AID 1224875); further: nearly all actives have a fitted effect of over 45% in size
Summary of the method: as §3

[14] = A CellTox Green Cytotoxicity Assay to monitor cytotoxicity in HepG2 cells - 16 hour (AID 1224876); further: nearly all actives have a fitted effect of over 45% in size
Summary of the method: (§5)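 HepG2 cells, 600/well, preincubated 5 h with CellTox Green dye, then exposed to Tox21 compounds in DMSO at 37 C for up to 40 h. Dead-cell DNA fluorescence read at the indicated time point.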

[15] = qHTS RealTime-Glo MT Cell Viability Assay in HepG2 cells - 32 hour (AID 1224877); further: nearly all actives have a fitted effect of over 55% in size
Summary of the method: as §1

[16] = A CellTox Green Cytotoxicity Assay to monitor cytotoxicity in HepG2 cells - 24 hour (AID 1224878); further: nearly all actives have a fitted effect of over 45% in size
Summary of the method: as §5

[17] = A CellTox Green Cytotoxicity Assay to monitor cytotoxicity in HepG2 cells - 40 hour (AID 1224879); further: nearly all actives have a fitted effect of over 40% in size
Summary of the method: as §5

[18] = qHTS assay to identify small molecule antagonists of the estrogen related receptor (ERR) signaling pathway from Tox21 library (AID 1224848); further: nearly all actives have a fitted effect of over 50% in size
Summary of the method: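 Cells: ERR line, 2,000/well; 6 h preincubation 37 C/5% CO2. Cpd in DMSO via pin tool; 18 h, 37 C. ONE-Glo, 30 min RT, luminescence.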

[19] = qHTS assay to identify small molecule agonists of the estrogen related receptor (ERR) signaling pathway from Tox21 library (AID 1224849; calls by dose curve; further: nearly all actives have a fitted effect of over 15% in size); details: ERR reporter cell line, ONE-Glo luciferase, 18 h; at 92.4 µM (top of the series) unless noted
Summary of the method: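 ERR reporter cells (NTP line) pre-incubated 6 hours at 37 C, then exposed to compounds for 18 hours at 37 C. ONE-Glo luciferase luminescence was read after 30 minutes at room temperature.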

[20] = qHTS assay to identify small molecule agonists of H2AX (AID 1224845; active means well fitted activation curve with a large enough effect in the signal ratio in the repeat runs, not every such curve was filed as active; the % refers to the signal ratio)
Summary of the method: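 Wild-type CHO-K1 cells plated overnight, then exposed 3 hr at 37C to compounds at 15 concentrations (0.76% DMSO). Lysed, then HTRF anti-pH2AX(S139)-cryptate/anti-H2AX-d2 detection after 24 hr at room temperature; emissions 665 and 620 nm.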
On the % scale 0 is the no-effect control and ±100 the full control effect.

Thyrotropin receptor (Homo sapiens), sequence (P16473 whole entry, looked up): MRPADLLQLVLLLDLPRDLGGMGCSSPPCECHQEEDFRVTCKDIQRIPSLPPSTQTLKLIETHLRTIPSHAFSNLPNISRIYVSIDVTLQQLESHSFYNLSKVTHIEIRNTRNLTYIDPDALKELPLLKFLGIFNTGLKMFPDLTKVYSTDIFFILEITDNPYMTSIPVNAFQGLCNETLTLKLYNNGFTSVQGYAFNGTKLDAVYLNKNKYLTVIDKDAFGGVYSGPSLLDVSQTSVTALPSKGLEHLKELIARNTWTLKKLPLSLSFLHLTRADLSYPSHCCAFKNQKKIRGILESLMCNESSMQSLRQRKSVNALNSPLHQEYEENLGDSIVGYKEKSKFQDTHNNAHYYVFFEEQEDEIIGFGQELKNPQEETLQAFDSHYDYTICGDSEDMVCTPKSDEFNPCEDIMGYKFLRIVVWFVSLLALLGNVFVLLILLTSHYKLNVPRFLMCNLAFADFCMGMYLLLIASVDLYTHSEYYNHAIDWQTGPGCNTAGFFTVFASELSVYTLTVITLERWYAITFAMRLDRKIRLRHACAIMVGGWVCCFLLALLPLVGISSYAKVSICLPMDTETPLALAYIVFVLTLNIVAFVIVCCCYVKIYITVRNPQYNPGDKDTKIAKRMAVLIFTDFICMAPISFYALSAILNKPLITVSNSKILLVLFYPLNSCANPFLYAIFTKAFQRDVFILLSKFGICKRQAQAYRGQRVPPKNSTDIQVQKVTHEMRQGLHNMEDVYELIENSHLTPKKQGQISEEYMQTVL

NC(=O)OCCCc1ccccc1
inactive: Potency [1] | Potency [2] | outcome [3] | Potency [4] | Potency [5] | Potency [6] | outcome [7] | Potency [8] | Potency [9] | Potency [10] | outcome [11] | max response [12] 2.14% | Potency [13] | Potency [14] | Potency [15] | Potency [16]

CCc1cc(OC)c(C[C@H](C)N)cc1OC
inactive: Potency [1] | Potency [2] | outcome [3] | Potency [4] | Potency [5] | outcome [7] | Potency [8] | Potency [9] | Potency [10] | outcome [11] | Potency [13] | Potency [14] | Potency [15] | Potency [16] | Potency [17]

CCC(C(N)=O)N1CCCC1=O (configuration not stated)
inactive: Potency [1] | Potency [2] | outcome [3] | Potency [4] | Potency [5] | Potency [6] | outcome [7] | Potency [8] | Potency [9] | Potency [10] | outcome [11] | max response [12] 6.54% | Potency [13] | Potency [14] | Potency [15] | Potency [16] | Potency [17]

CNC(=O)Oc1ccccc1C(C)C
inactive: Potency [1] | Potency [2] | outcome [3] | Potency [4] | Potency [18] | activity change, positive = activation [19] 1.9% | Potency [5] | Potency [6] | outcome [7] | Potency [8] | Potency [9] | Potency [10] | outcome [11] | Potency [13] | Potency [14] | Potency [15] | Potency [16] | Potency [17]

CCOc1cc(OP(=S)(OC)OC)nc(CC)n1
inactive: Potency [1] | Potency [2] | outcome [3] | Potency [4] | Potency [5] | Potency [6] | outcome [7] | Potency [8] | Potency [9] | Potency [10] | outcome [11] | max response [12] 6.75% | Potency [13] | Potency [14] | Potency [15] | Potency [16]

COC(=O)c1ccc(CBr)cc1
inactive: Potency [1] | Potency [2] | Potency [4] | Potency [5] | Potency [6] | outcome [7] | Potency [8] | Potency [9] | Potency [10] | outcome [11] | max response [12] 3.15% | Potency [13] | Potency [14] | Potency [15] | Potency [16] | Potency [17]

CCC1(c2cccc(O)c2)CCCCN(C)C1 (configuration not stated)
inactive: Potency [1] | Potency [2] | Potency [4] | Potency [5] | outcome [7] | Potency [8] | Potency [9] | Potency [10] | outcome [11] | Potency [13] | Potency [14] | Potency [15] | Potency [16] | Potency [17]

CC(C)NCC(O)c1ccc([N+](=O)[O-])cc1 (configuration not stated)
inactive: Potency [1] | outcome [20] | Potency [4] | Potency [5] | outcome [7] | Potency [8] | Potency [9] | Potency [10] | outcome [11] | max response [12] 6.95% | Potency [13] | Potency [14] | Potency [15] | Potency [16] | Potency [17]

CC(Cl)(Cl)Cl
inactive: Potency [1] | outcome [20] | outcome [3] | Potency [4] | Potency [18] | activity change, positive = activation [19] 4% | Potency [5] | Potency [6] | outcome [7] | Potency [8] | Potency [9] | Potency [10] | outcome [11] | max response [12] -1.28% | Potency [13] | Potency [14] | Potency [15] | Potency [16] | Potency [17]

C[C@@H](N)[C@@H](O)c1ccccc1
inactive: Potency [1] | outcome [20] | Potency [4] | Potency [5] | Potency [6] | outcome [7] | Potency [8] | Potency [9] | outcome [11] | max response [12] 1.05% | Potency [13] | Potency [14] | Potency [15] | Potency [16] | Potency [17]

C[N+]1(C)CCCCC1
inactive: Potency [1] | outcome [20] | outcome [3] | Potency [4] | Potency [5] | Potency [6] | outcome [7] | Potency [8] | Potency [9] | Potency [10] | outcome [11] | Potency [13] | Potency [14] | Potency [15] | Potency [16] | Potency [17]

CCN(CC)C1CCCCC1
inactive: Potency [2] | outcome [20] | outcome [3] | Potency [4] | Potency [18] | activity change, positive = activation [19] 0.2% | Potency [5] | Potency [6] | outcome [7] | Potency [8] | Potency [9] | Potency [10] | outcome [11] | max response [12] 2.39% | Potency [13] | Potency [14] | Potency [15] | Potency [16]

NNCc1ccccc1
inactive: Potency [1] | outcome [20] | Potency [4] | Potency [5] | Potency [6] | outcome [7] | Potency [8] | Potency [9] | Potency [10] | outcome [11] | Potency [13] | Potency [14] | Potency [15] | Potency [16] | Potency [17]

C=C(Cl)CCl
inactive: Potency [1] | outcome [20] | outcome [3] | Potency [4] | Potency [5] | Potency [6] | outcome [7] | Potency [8] | Potency [9] | Potency [10] | outcome [11] | max response [12] -1.15% | Potency [13] | Potency [14] | Potency [15] | Potency [16] | Potency [17]
